According to PubChem BioAssay (NCI):
About 83,000 compounds went through this panel and 20% of them were active in at least one assay; those are over-represented in the sample as a whole.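 Activity criterion: percent growth below 10, measured after cells in 96-well plates were exposed to a single compound concentration for 48 hours.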 Unmarked numbers belong to inactive results. Activity calls are given as the source filed them.

The molecules below were run on NCI-H23 lung (assay: NCI-60 one-dose screen, 48 h (100 = growth as untreated, 0 = no growth, -100 = all killed)). Conditions: 10 µM.

Row | SMILES | growth
1 | CC(C)N(CCOc1cccc(-c2nc3sccn3c2-c2ccnc(S(C)(=O)=O)n2)c1)C(C)C | 96.1%
2 | O=C(CSc1nnc(-c2ccc(Cl)cc2)o1)Nc1ccc(C(=O)/C=C/c2ccc(Cl)cc2)cc1 | 87.7%
3 | CC[C@@H](C(=O)[C@@H](C)[C@@H](O)[C@H](C)[C@@H]1O[C@@H]([C@@H](CC)C(=O)N(CC)CC)CC[C@@H]1C)C1O[C@]2(C=CC(=O)[C@]3(CC[C@@](C)([C@H]4CC[C@](O)(CC)[C@H](C)O4)O3)O2)[C@H](C)C[C@@H]1C (stereo not given in full) | 20%
4 | COc1ccc(-c2onc(N)c2-c2cc(OC)c3c(c2)OCO3)cc1 | 44%
5 | CCN(CC)CCOc1cccc2c1C(=O)c1cccc(OCCN(CC)CC)c1C2=O | 42.2%
6 | COc1cc(/C=C/c2cc(/C=C/c3ccc(O)c(OC)c3)n(C(=O)Nc3ccc(C)cc3)n2)ccc1O | -10.4% (active)
7 | CCOC(=O)c1cc(C(=O)c2ccc(F)cc2F)n2ccccc12 | 101%
8 | COc1cc2c(cc1NC(=O)C(Cl)Cl)-c1ccc(NC(=O)C(Cl)Cl)cc1C2 | 48.6%
9 | COc1ccc(-c2cc(-c3ccccc3)nc(SCCCC(=O)NO)n2)cc1 | -33.3% (active)
10 | O=S(=O)(Oc1ccc(-c2ccc3sccc3c2)cc1)c1ccc(F)cc1 | 87.6%
11 | COc1cc(-c2nn(-c3ccc(NC(=O)NCCCNC(=O)c4ccccc4)cc3)cc2-c2ccncc2)ccc1Cl | 28.8%
12 | CN(C)CCCOc1ccc(OCCCN(C)C)c2c1C(=O)c1ccccc1C2=O | -19.6% (active)
13 | COc1cccc(C2C(C#N)=C(N)Oc3cc(N)ccc32)c1 (stereo not given) | 37.8%
14 | COc1cc(/C=C/c2cc(/C=C/c3ccc(O)c(OC)c3)[nH]c(=O)n2)ccc1O | 62.8%
15 | COc1ccc2nc(-c3ccc(Cl)cc3)cc(-c3nnc(SC/C(=N\O)c4ccccc4)n3-c3ccccc3)c2c1 | 92.9%
16 | CCOC(=O)CN(c1sc(C)c(C)c1C(=O)OCC)S(=O)(=O)c1ccc(C)cc1 | 94.3%
17 | COc1ccc(/C=C2/SC(=S)NC2=O)c(OC)c1OC | 73.9%
18 | CC(C)(C)OC(=O)N1CCc2c(sc3ncnc(N/N=C/c4ccccc4Br)c23)C1 | 74%
19 | NC(CSC(c1ccccc1)(c1ccccc1)c1cccc2ccccc12)C(=O)O (stereo not given) | 94.2%
20 | CN(C)CCCOc1ccccc1NC1=C(Cl)C(=O)C(Nc2ccccc2OCCCN(C)C)=C(Cl)C1=O | -48.5% (active)

Row | SMILES | growth
21 | NS(=O)(=O)c1ccc(Br)cc1 | 96%
22 | CN(C)CCCOc1ccc(NC2=C(Cl)C(=O)C(Nc3ccc(OCCCN(C)C)cc3)=C(Cl)C2=O)cc1 | -72% (active)
23 | COc1ccc(-c2n[nH]nc2-c2cc(OC)c3c(c2OC)OCO3)cc1 | 45.6%
24 | C=CCn1c(SCC(=O)Nc2ccc(C(=O)/C=C/c3cc(OC)c(OC)c(OC)c3)cc2)nnc1-c1cc(-c2ccc(Cl)cc2)nc2ccccc12 | 88.7%
25 | COc1ccc(C2=Cn3c(CCC(=O)c4nc5ccccc5[nH]4)nnc3SC2)cc1 | 94.5%
26 | CCN1CCN(CCC(=O)Nc2cccc(-n3cc(-c4ccncc4)c(-c4ccc(Cl)c(OC)c4)n3)c2)CC1 | 32.2%
27 | N#CCc1csc(Cc2ccccc2)n1 | 97.2%
28 | Cc1[nH]c2ccccc2c1/C=N/Nc1ncnc2sc3c(c12)CCN(CC(=O)OC(C)(C)C)C3 | 91.6%
29 | CCCc1cn(CC(=O)Nc2nc3ccccc3s2)nn1 | 110%
30 | C/C=C/CSC(C)(C)C(=O)NC | 102%
31 | Cc1ccc(Cl)cc1NC(=O)CCl | 74.2%
32 | CCOC(=O)c1cc(C(=O)c2ccc(OC)c(OC)c2)n2c1ccc1ccc3cccnc3c12 | 39.2%
33 | Cc1c(Cl)cccc1NC(=O)CCCl | 105%
34 | Cc1ccc(NCCNCC(C)(C)O)c2c(=O)c3ccc(Cl)cc3sc12 | 52%
35 | OCC1OC(n2cnc3c(NCc4ccco4)ncnc32)C(O)C1O (stereo not given) | 18%
36 | NS(=O)(=O)Oc1ccc(NC(=O)C2CCCCCC2)cc1 | 97.4%
37 | COc1cc(-c2nn(-c3ccc(NC(=O)NCCNS(=O)(=O)c4ccc(F)cc4)cc3)cc2-c2ccncc2)ccc1Cl | 12.7%
38 | NS(=O)(=O)Oc1ccc2c(ccn2C(=O)C23CC4CC(CC(C4)C2)C3)c1 | 97%
39 | COc1ccc(-c2cc(-c3ccc(Cl)cc3)nc(SCCCC(=O)NO)n2)cc1 | 0.964% (active)
40 | Nc1cc(Br)c(-c2nn3c(CCC(=O)c4nc5ccccc5[nH]4)nnc3s2)c(Br)c1 | 87.3%

The molecules below were run on NCI-H226 lung in the same assay as above. Conditions: 10 µM.

Row | SMILES | growth
41 | CC(C)N(CCOc1cccc(-c2nc3sccn3c2-c2ccnc(S(C)(=O)=O)n2)c1)C(C)C | 67.5%
42 | O=C(CSc1nnc(-c2ccc(Cl)cc2)o1)Nc1ccc(C(=O)/C=C/c2ccc(Cl)cc2)cc1 | 93.3%
43 | CC[C@@H](C(=O)[C@@H](C)[C@@H](O)[C@H](C)[C@@H]1O[C@@H]([C@@H](CC)C(=O)N(CC)CC)CC[C@@H]1C)C1O[C@]2(C=CC(=O)[C@]3(CC[C@@](C)([C@H]4CC[C@](O)(CC)[C@H](C)O4)O3)O2)[C@H](C)C[C@@H]1C (stereo not given in full) | 13.4%
44 | COc1ccc(-c2onc(N)c2-c2cc(OC)c3c(c2)OCO3)cc1 | 77%
45 | CCN(CC)CCOc1cccc2c1C(=O)c1cccc(OCCN(CC)CC)c1C2=O | 36.6%
46 | COc1cc(/C=C/c2cc(/C=C/c3ccc(O)c(OC)c3)n(C(=O)Nc3ccc(C)cc3)n2)ccc1O | -0.891% (active)
47 | CCOC(=O)c1cc(C(=O)c2ccc(F)cc2F)n2ccccc12 | 88.2%
48 | COc1cc2c(cc1NC(=O)C(Cl)Cl)-c1ccc(NC(=O)C(Cl)Cl)cc1C2 | 19.3%
49 | COc1ccc(-c2cc(-c3ccccc3)nc(SCCCC(=O)NO)n2)cc1 | -8.31% (active)
50 | O=S(=O)(Oc1ccc(-c2ccc3sccc3c2)cc1)c1ccc(F)cc1 | 94.5%
51 | COc1cc(-c2nn(-c3ccc(NC(=O)NCCCNC(=O)c4ccccc4)cc3)cc2-c2ccncc2)ccc1Cl | 56.1%
52 | CN(C)CCCOc1ccc(OCCCN(C)C)c2c1C(=O)c1ccccc1C2=O | -5.49% (active)
53 | COc1cccc(C2C(C#N)=C(N)Oc3cc(N)ccc32)c1 (stereo not given) | 70%
54 | COc1cc(/C=C/c2cc(/C=C/c3ccc(O)c(OC)c3)[nH]c(=O)n2)ccc1O | 76.2%
55 | COc1ccc2nc(-c3ccc(Cl)cc3)cc(-c3nnc(SC/C(=N\O)c4ccccc4)n3-c3ccccc3)c2c1 | 82.5%
56 | CCOC(=O)CN(c1sc(C)c(C)c1C(=O)OCC)S(=O)(=O)c1ccc(C)cc1 | 77.2%
57 | COc1ccc(/C=C2/SC(=S)NC2=O)c(OC)c1OC | 81.6%
58 | CC(C)(C)OC(=O)N1CCc2c(sc3ncnc(N/N=C/c4ccccc4Br)c23)C1 | 78%
59 | NC(CSC(c1ccccc1)(c1ccccc1)c1cccc2ccccc12)C(=O)O (stereo not given) | 96.6%
60 | CN(C)CCCOc1ccccc1NC1=C(Cl)C(=O)C(Nc2ccccc2OCCCN(C)C)=C(Cl)C1=O | -81% (active)

Row | SMILES | growth
61 | NS(=O)(=O)c1ccc(Br)cc1 | 110%
62 | CN(C)CCCOc1ccc(NC2=C(Cl)C(=O)C(Nc3ccc(OCCCN(C)C)cc3)=C(Cl)C2=O)cc1 | -84.1% (active)
63 | COc1ccc(-c2n[nH]nc2-c2cc(OC)c3c(c2OC)OCO3)cc1 | 75%
64 | C=CCn1c(SCC(=O)Nc2ccc(C(=O)/C=C/c3cc(OC)c(OC)c(OC)c3)cc2)nnc1-c1cc(-c2ccc(Cl)cc2)nc2ccccc12 | 89.1%
65 | COc1ccc(C2=Cn3c(CCC(=O)c4nc5ccccc5[nH]4)nnc3SC2)cc1 | 89.3%
66 | CCN1CCN(CCC(=O)Nc2cccc(-n3cc(-c4ccncc4)c(-c4ccc(Cl)c(OC)c4)n3)c2)CC1 | 65%
67 | N#CCc1csc(Cc2ccccc2)n1 | 101%
68 | Cc1[nH]c2ccccc2c1/C=N/Nc1ncnc2sc3c(c12)CCN(CC(=O)OC(C)(C)C)C3 | 98%
69 | CCCc1cn(CC(=O)Nc2nc3ccccc3s2)nn1 | 106%
70 | C/C=C/CSC(C)(C)C(=O)NC | 100%
71 | Cc1ccc(Cl)cc1NC(=O)CCl | 99.4%
72 | CCOC(=O)c1cc(C(=O)c2ccc(OC)c(OC)c2)n2c1ccc1ccc3cccnc3c12 | 64.4%
73 | Cc1c(Cl)cccc1NC(=O)CCCl | 95.3%
74 | Cc1ccc(NCCNCC(C)(C)O)c2c(=O)c3ccc(Cl)cc3sc12 | 76.6%
75 | OCC1OC(n2cnc3c(NCc4ccco4)ncnc32)C(O)C1O (stereo not given) | 51.8%
76 | NS(=O)(=O)Oc1ccc(NC(=O)C2CCCCCC2)cc1 | 100%
77 | COc1cc(-c2nn(-c3ccc(NC(=O)NCCNS(=O)(=O)c4ccc(F)cc4)cc3)cc2-c2ccncc2)ccc1Cl | 36.2%
78 | NS(=O)(=O)Oc1ccc2c(ccn2C(=O)C23CC4CC(CC(C4)C2)C3)c1 | 93.4%
79 | COc1ccc(-c2cc(-c3ccc(Cl)cc3)nc(SCCCC(=O)NO)n2)cc1 | -2.21% (active)
80 | Nc1cc(Br)c(-c2nn3c(CCC(=O)c4nc5ccccc5[nH]4)nnc3s2)c(Br)c1 | 83.6%
